# High-throughput results as filed in PubChem BioAssay.
# Rpn11 block: Rpn11 (PSMD14) deubiquitinase inhibitors, primary screen, biochemical, fluorescence polarization, uHTS. hit rate 0.59% among 360,000. inhibition, % at 20 µM. human 26S proteasome, Ub4-pepOG fluorescence polarization; 20S core pre-blocked with epoxomicin. AID 588493, 2011;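 active means inhibition at 20 µM, scaled to each plate's controls, above about 33%, limit read from the data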
# Target sequence (O00487 whole entry, looked up): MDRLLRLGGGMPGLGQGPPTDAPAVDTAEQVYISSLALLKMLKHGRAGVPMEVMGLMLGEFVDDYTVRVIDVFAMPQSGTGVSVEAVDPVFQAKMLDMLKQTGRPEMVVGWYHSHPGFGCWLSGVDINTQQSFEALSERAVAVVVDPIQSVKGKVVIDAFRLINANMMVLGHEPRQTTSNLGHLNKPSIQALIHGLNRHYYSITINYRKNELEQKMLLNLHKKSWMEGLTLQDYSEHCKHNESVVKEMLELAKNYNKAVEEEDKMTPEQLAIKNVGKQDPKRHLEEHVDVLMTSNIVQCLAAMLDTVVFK
# TPT1 inh: Candida albicans TPT1 enzyme inhibitors, primary screen, biochemical, fluorescence polarization | recombinant caTPT1, FP RNA substrate dephosphorylation | hit rate 0.81% among 300,000 | tRNA 2'-phosphotransferase TPT1 (Candida albicans SC5314) | inhibition, % at 5 µM;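 active means inhibition above the mean of all tested compounds plus 3 SD, set per screening campaign, cut at about 24% in these data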;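 further: plate controls were DMSO alone for no effect and ferristatin control at 100 nM for full effect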
# Rin1-Abl PPI inh: inhibitors of Rin1-Abl protein binding, primary screen, biochemical, TR-FRET; Tyrosine-protein kinase ABL1 (Homo sapiens) + Ras and Rab interactor 1 (Homo sapiens), …; inhibition, % at 7.35 µM; hit rate 0.4% among 360,000; AID 588664, 2011; in the data active means inhibition above about 5%, passing the limit was not always enough
# IDE inh: human IDE inhibitors in live cells, primary screen, fluorescence polarization, HEK cells, FAbetaB substrate; inhibition, % at 5.59 µM; FAbetaB cleavage; Insulin-degrading enzyme (Homo sapiens), P14735; AID 434962, 2010; hit rate 0.41% among 320,000;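 active means percent inhibition above the average of all tested compounds plus 3 SD, set per screening campaign, cut at about 16% in these data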;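 further: IDE supplied by intact live HEK cells; FP after avidin binding of uncleaved biotin substrate so inhibition keeps polarization high; 0% = DMSO wells and 100% = 60 µM reference IDE inhibitor Ii1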
# Calb FLC: C. albicans growth inhibition with fluconazole, primary screen, CaCi-2 strain, Alamar Blue fluorescence | growth inhibition, % (no concentration beside the values) | C. albicans CaCi-2 (fluconazole-resistant clinical isolate) + fluconazole, 48 h | hit rate 0.57% among 300,000 | AID 1979, 2009;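 active means growth inhibition above about 58% in most replicates, limit read from the data, passing the limit was not always enough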;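 further: all wells also contain fluconazole at 8 µg/ml as a sub-toxic cotreatment; 0% = median of DMSO wells and 100% = median of geldanamycin control wells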
# IDE act: human IDE activators in live cells, primary screen, fluorescence polarization, HEK cells, FAbeta-B substrate. activation, % at 5.96 µM. hit rate 0.073% among 340,000. FAbeta-B cleavage; 0% vehicle, 100% cell-free pure enzyme wells. Insulin-degrading enzyme (Homo sapiens), P14735. AID 493087, 2011;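 active means activation above the mean of all tested compounds plus 3 SD, set per screening campaign, cut at about 17% in these data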
# The depositor's hits bear a star; . = no result given. An excerpt weighted towards active compounds, which were near 2.3% of everything screened.
SMILES,Rpn11 block,TPT1 inh,Rin1-Abl PPI inh,IDE inh,Calb FLC,IDE act
CCCCN(C=O)c1c(CC)nc2ccc(C(=O)NCCN(C)C)cn12,0,.,-2,.,.,.
COc1ccc(OC)c(Cc2nnc(CCC(=O)N3CCCCC3c3nccs3)o2)c1 (configuration not stated),-4,2,-6,2,3,-2
O=C(N/N=C/C1=C(N2CCOCC2)C(=C\c2ccccc2)/CC1)Nc1ccccc1,19,-1,1,1,-5,-2
O=C(CCl)N1c2ccccc2CCc2ccccc21,-3,0,-1,0,84*,5
CN(Cc1cnn(-c2ccc(F)cc2)c1)C(=O)[C@H]1O[C@@H](n2ccc(=O)[nH]c2=O)[C@H](O)[C@@H]1O,4,.,3,.,.,.
CCCCn1nc2cc(C(=O)NCCCCc3ccccc3)ccc2c1OCC,-2,-3,3,8,2,21*
O=C(NCc1cccc(Cl)c1)c1cnn2c1NC(c1ccco1)CC2C(F)(F)F (configuration not stated),13,0,2,-2,-4,-2
Cc1ccc(-n2nnnc2-c2ccccc2)cc1,-5,4,0,-3,22,-1
CCc1ccc(N2CC(C(=O)N/N=C/c3cc([N+](=O)[O-])ccc3O)CC2=O)cc1 (configuration not stated),-2,-2,0,1,106*,.
CCC(C)(C)c1ccc(OCCCC[n+]2cccc(C)c2C)c(C(C)(C)CC)c1,3,-2,-1,-7,109*,7
CC(C)N(Cc1ccccc1)C(=O)COC(=O)c1ccc(O)cc1,4,.,2,5,.,2
CC(=O)Nc1ccc(NC(=O)COC(=O)c2n[nH]c3ccccc23)cc1,2,-7,3,2,10,19*
COc1ccc(N(C(=O)Cn2nnc3ccccc32)C(C(=O)NC(C)(C)C)c2ccc(OC)c(O)c2)cc1 (configuration not stated),-4,-1,1,-2,78*,-4
O=C(COc1cccc2cccnc12)Nc1cccc(S(=O)(=O)N2CCCC2)c1,-6,.,3,-3,.,30*
Cc1cc(Oc2ccc(C#N)cc2)nc(N2CCOCC2)n1,-2,-3,-3,3,28,28*
Cc1onc(-c2ccccc2)c1C(=O)NC(=S)NNC(=O)c1cccnc1,2,3,2,4,100*,2
C=CC[C@H](CC(=O)NCCO)C(=O)N[C@H](COC(=O)[C@@H](CC=C)Cc1ccc(F)cc1)c1ccccc1,1,.,-2,0,.,-5
C#CCOCCOCCOCCNc1nc(N2CCN(C(=O)CCCCCCCCCCNC(=O)[C@H](CCCCN)n3cc(C[C@@H](C)CC)nn3)CC2)nc(N2CCN(C(=O)CCCCCCCCCCNC(=O)[C@@H]([C@H](C)O)n3cc(C)nn3)CC2)n1,38,-1,5,-6,.,34*
COc1ccc(-n2c(SCC(=O)NCc3ccco3)nc3sc4c(c3c2=O)CCN(C)C4)cc1,7,14,-2,6,32,-3
CC(=O)O/N=C/c1c(N2CCOCC2)n(C)c2ccccc12,0,1,-5,-6,99*,-2
Cn1c(N2CCOCC2)c(/C=N/OC(=O)c2cccnc2Cl)c2ccccc21,-1,.,-3,.,-30,3
Cc1ccc(C2CC(=O)N3CN(c4ccc(Br)cc4)CSC3=C2C#N)o1 (configuration not stated),45*,18,7,10,-14,-9
CC(C)CC(C(=O)OCC(=O)c1c(N)n(C)c(=O)n(C)c1=O)N1C(=O)C2CC=CCC2C1=O (configuration not stated),-1,6,-1,3,10,3
CC1(C(=O)NS(=O)(=O)C2CC2)CCCN(C(=O)c2ccc(F)cc2Cl)C1 (configuration not stated),-6,.,1,.,.,.
C=CC(C)(C)c1c(O)c(CC=C(C)C)c(O)c2c(=O)c3ccc(O)c(O)c3oc12,4,-1,7,-3,84*,5
COc1cccc(CN2CCC2(C)C(=O)Nc2cccc(Oc3ccccc3)c2)c1OC (configuration not stated),6,.,-2,.,.,.
COc1ccc(C2N=C(Nc3ccc(C)cc3)Nc3nc(C)cc(=O)n32)cc1 (configuration not stated),-2,-1,0,-1,110*,-1
COc1ccc(/C=C/c2c(-c3ccc(OC)cc3)oc3ccc(-c4ccc(OC)cc4)cc23)cc1,-3,-1,3,-3,1,-3
